This is a sample that favours compounds with a hit; in the whole collection about 16% have one here.
miR-21 act = qHTS Assay for Modulators of miRNAs and/orActivators of miR-21 | Potency, µM (titrated, usually from 38.3 µM), hits mostly activators | 340,000 tested, under 10 active | HeLa miR-21 FLuc reporter, luciferase, 48 h | AID 2288, 2010;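 further: miR-21 action dims this reporter so a rising signal means less miR-21 action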
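HeLa miR-21-FLuc reporter line, endogenous miR-21; 2000 cells/well in DMEM/10% FBS; compound titration up to ~40uM final, 48 h, 37 degree Celsius; luciferase detection reagent, 15 min lysis, CCD luminescence.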
TDP1 cell noCPT = qHTS for Inhibitors of human tyrosyl-DNA phosphodiesterase 1 (TDP1): qHTS in cells in absence of CPT. DT40 Tdp1-/- hTDP1 cells, no CPT, ATP luminescence, 48 h. Potency, µM (doses to about 46.2 µM), usual class: inhibitors. 420,000 tested, 15% active. AID 686978, 2013; further: nearly all actives have a fitted effect of over 55% in size
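Chicken DT40 Tdp1-/- cells complemented with human TDP1, screened without camptothecin (DMSO vehicle only), 400 cells/well. Compounds pin-transferred, cells incubated at 37 °C for at least 48 hr. Growth read as ATP-dependent luminescence (CellTiter-Glo, 30 min at RT).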
TDP1 cell CPT = qHTS for Inhibitors of human tyrosyl-DNA phosphodiesterase 1 (TDP1): qHTS in cells in presence of CPT | chicken DT40 Tdp1-/-;hTDP1 cells + 20 nM CPT, ATP luminescence, 48 h | Potency, µM (doses to about 46.2 µM), usual class: inhibitors | 420,000 tested, 12% active | AID 686979, 2013; further: nearly all actives have a fitted effect of over 55% in size
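Cell growth measured by CellTiter-Glo luminescence after a minimum 48 h, 37 C compound exposure with 20 nM CPT in Tdp1-knockout DT40 cells stably expressing hTDP1, seeded 400/well; qHTS titration format.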
uPA generation = qHTS for Inhibitors of Cell Surface uPA Generation; cell surface uPA generation assay, qHTS; Potency, µM (series often up to 38.3 µM), hits mostly inhibitors; 330,000 tested, 0.31% active; AID 540303, 2011; active means well fitted inhibition curve with a large enough effect; inconclusive means small, poorly fitted or top-dose-only effect; inactive means no such curve, though single readings can be large or run the other way; tested in mouse RAW 264.7 cells; further: nearly all actives have a fitted effect of over 55% in size
TDP1 block = qHTS Assay for Inhibitors of Tyrosyl-DNA Phosphodiesterase (TDP1). recombinant TDP1, AlphaScreen DNA substrate cleavage. AID 485290, 2010. Potency, µM (doses to about 130 µM), actives largely listed as inhibitors. 350,000 tested, 0.28% active; further: nearly all actives have a fitted effect of over 40% in size
Target sequence (Q9NUW8 whole entry, looked up): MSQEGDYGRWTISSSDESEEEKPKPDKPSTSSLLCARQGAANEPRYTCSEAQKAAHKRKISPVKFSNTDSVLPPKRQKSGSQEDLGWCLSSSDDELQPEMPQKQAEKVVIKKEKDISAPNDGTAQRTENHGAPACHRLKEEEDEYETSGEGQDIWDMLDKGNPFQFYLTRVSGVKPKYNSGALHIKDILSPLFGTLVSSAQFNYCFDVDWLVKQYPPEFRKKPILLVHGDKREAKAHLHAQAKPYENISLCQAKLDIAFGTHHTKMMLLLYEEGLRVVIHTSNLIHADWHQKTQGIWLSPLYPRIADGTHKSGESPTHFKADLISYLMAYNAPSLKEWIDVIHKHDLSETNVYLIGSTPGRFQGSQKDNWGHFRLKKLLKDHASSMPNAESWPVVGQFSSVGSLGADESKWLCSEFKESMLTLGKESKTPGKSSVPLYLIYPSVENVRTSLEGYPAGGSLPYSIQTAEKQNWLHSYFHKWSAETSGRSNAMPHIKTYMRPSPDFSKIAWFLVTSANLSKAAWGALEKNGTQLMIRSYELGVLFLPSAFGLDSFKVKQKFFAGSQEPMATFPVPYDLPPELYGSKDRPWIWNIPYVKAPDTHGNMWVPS
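Steps: enzyme plus compound, 15 min RT; add biotin/phosphotyrosine-FITC oligonucleotide (15 nM final), react 5 min; add donor/acceptor beads (10 ug/ml final), 10 min; read AlphaScreen. Tdp1 at 1 nM final.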
A number is an active result; i = inactive; ? = inconclusive; nt = no result given; ! = a repeat was not active; [ ] = remark or other dose. Unless noted, the call rests on the fitted dose curve; in most records, active means well fitted curve in the direction sought with a large enough effect; inconclusive means small, poorly fitted or top-dose-only effect, or another doubt; inactive means no such curve, though single readings can be large; an effect the other way counts as inactive or inconclusive.

SMILES | miR-21 act | TDP1 cell noCPT | TDP1 cell CPT | uPA generation | TDP1 block
Cc1cccc(C)c1-n1nnnc1C(c1cccc2ccccc12)N1CCC(n2c(=O)[nH]c3ccccc32)CC1 (stereo unspecified) | nt | 16µM | 15µM | nt | nt
Cc1ccccc1-c1nc(CN2C(=O)CN=C(c3ccccc3)c3ccccc32)c(C)o1 | i | i | ? | nt | i
CCOC(=O)c1c(N)n(Cc2ccc(OC)cc2)c2nc3ccccc3nc12 | i | nt | nt | nt | i
COC(=O)C1=C(c2ccc(F)cc2F)C[C@@H]2CC[C@H]1N2C(=O)N1CCC(C)CC1 | nt | 10.3µM | 16.4µM | i | i
COc1ccc(N2C(=O)/C(=C/c3ccc(C)o3)C(=O)NC2=S)cc1 | i | ? | 14.6µM | i | nt
Cc1nc2ccccc2n1C1CCN(Cc2nnnn2CCc2ccccc2)CC1 | i | ? | ? | i | i
COc1ccc(C(=O)Oc2cccc3cccnc23)cc1S(=O)(=O)N1CCOCC1 | i | 3.26µM | ? | i | i
CCC(=Nc1ccc(OC)cc1OC)c1c(O)n(C2CCCCC2)c(=O)[nH]c1=O | i | ? | ? | i | i
CCC1C(C)=NN=C(c2ccc(OC)c(OC)c2)c2cc(OC)c(OC)cc21 (stereo unspecified) | nt | ? | ? | nt | i
O=NN(CCO)CCO | nt | nt | nt | nt | i
CN(C)c1ccccc1 | nt | i | i | nt | i
COc1ccc(OC)c(N=Cc2c(O)[nH]c(=O)[nH]c2=O)c1 | i | i | i | i | nt
O=C(Cl)C(Cl)(Cl)Cl | nt | nt | nt | nt | i
CCOc1ccc(N2C(=O)/C(=C/c3ccc(C)o3)C(=O)NC2=S)cc1 | i | 25.9µM | ? | i | nt
O=C1NC(=S)N(c2ccc(F)cc2)C(=O)/C1=C/c1ccco1 | i | nt | nt | nt | nt
COC(=O)C1=C(c2ccc(F)cc2F)C[C@@H]2CC[C@H]1N2C(=O)NCc1ccc2c(c1)OCO2 | nt | ? | ? | i | i
Cc1cccc(C)c1-n1nnnc1C(c1cccs1)N1CCC(n2c(=O)[nH]c3ccccc32)CC1 (stereo unspecified) | nt | 21µM | ? | nt | nt
O=C1NC(=O)C(CCc2ccncc2)(CCc2ccncc2)C(=O)N1Cc1ccc(F)cc1 | i | ? | 14.6µM | i | i
NNc1ccccc1 | nt | i | i | nt | i
COC(=O)OCC12CCC(O1)C1(C)C(=O)OCC21 (stereo unspecified) | i | 29.1µM | ? | i | i
C[C@H]1Cn2cnc(C(=O)Nc3ccc(CNC(=O)OC(C)(C)C)cc3)c2C(=O)N1 | nt | 13µM | ? | nt | nt
CC(=O)C1=C(O)C2(C)c3c(O)c(C)c(O)c(C(C)=O)c3OC2CC1=O (stereo unspecified) | nt | 23.1µM | ? | nt | nt
CCC(=Nc1ccc2c(c1)CCC2)c1c(O)n(C)c(=O)n(C)c1=O | i | 21µM | 12µM | i | i
OCCOCCO | nt | i | i | i | i
CCOc1ccc(C2c3c(-c4ccccc4O)n[nH]c3C(=O)N2Cc2ccncc2)cc1 (stereo unspecified) | ? | 5.17µM | 7.31µM | nt | i
SMILES | miR-21 act | TDP1 cell noCPT | TDP1 cell CPT | uPA generation | TDP1 block
CCCC/C(C)=C/[C@@H](NP(=O)(c1ccccc1)c1ccccc1)c1ccccc1 | i | 16.4µM | ? | ? | i
CN1C(=O)/C(=C\c2ccc(N3CCCCC3)o2)C(=O)NC1=S | i | ? | i | i | i
Cc1cccc(NC(=O)c2ncn3c2C(=O)NC[C@@H]3C)c1 | nt | ? | i | nt | nt
CCC(=Nc1ccc(Cc2ccncc2)cc1)c1c(O)n(C)c(=O)n(C)c1=O | i | 5µM | 5µM! | i | i
COCCN(CCOC)S(=O)(=O)c1ccc(C(=O)Nc2sc3c(c2C(N)=O)CCCC3)cc1 | i | ? | ? | nt | i[12.3 µM]
COc1ccc(C(=O)N2CCOCC2)cc1S(=O)(=O)N1CCC(C)CC1 | i | i | i | i | i
CCN1C[C@@]2(COC)C3[C@@H](OC)[C@H]4[C@@H]1[C@@]3(C1C[C@@]3(O)[C@H](OC(=O)c5ccccc5)C1[C@]4(OC(C)=O)[C@@H](O)[C@H]3OC)[C@@H](OC)C[C@H]2O (stereo partly specified) | nt | i | i | i | nt
C=CCn1c(O)c(C(C)=NC(C)c2ccccc2)c(=O)[nH]c1=O (stereo unspecified) | i | 16µM | ? | i | nt
Cc1nn(CCC#N)c2c1P(=S)(N1CCCC1)OC(c1ccc(F)cc1)=N2 (stereo unspecified) | i | ? | 29.1µM | i | i
NC(=O)NO | nt | i | i | ? | i
COC(=O)NC/C=C\c1nc(CC/C=C\C(=O)O[C@H]2C[C@H]3CC(=O)O[C@@H](/C=C\CC(C)C)C[C@@H]4CC[C@H](C)[C@H](C[C@@H](OC)C[C@H](C2)O3)O4)co1 | nt | nt | nt | nt | i[21 µM]
COC(=O)C1=C(c2ccc(OC)c(OC)c2)C[C@@H]2CC[C@H]1N2C(=O)N1CCC(O)CC1 | nt | i | i | i | i
CN1CC(C#N)C2(O)c3ccccc3CCC2C1 (stereo unspecified) | i | i | i | i | nt
CCn1cc2nc(SCc3c(F)cccc3Cl)n(CCc3ccccc3)c(=O)c2n1 | i | 23.1µM | 14.6µM | nt | i
CCCCCn1c(=O)c(C(=O)NCc2ccco2)c(O)c2ccccc21 | i | 16.4µM | ? | i | i
CCC(=NCc1ccc(F)cc1)c1c(O)n(C)c(=O)n(C)c1=O | i | 18µM | 23µM | i | i
ClC(Cl)Br | nt | nt | nt | nt | i
C[C@@H]1CNC(=O)c2c(C(=O)Nc3cccc(Cl)c3)ncn21 | nt | 21µM | 21µM | nt | nt
Cc1ccc(C(=O)NC(O)C(Cl)(Cl)Cl)cc1 (stereo unspecified) | i | i | i | i | i
C=CCn1c(O)c(C(C)=Nc2ccc(C(=O)O)cc2)c(=O)[nH]c1=O | i | i | i | i | nt
CCCC[C@H](CN(N=O)[C@@H](Cc1ccccc1)CN(C)N=O)N(CCc1ccccc1)N=O | i | ? | ? | i | i
CC12CCC(O)CC1CCC1C2CCC2(C)C(C3=CC(=O)OC3)CCC12O (stereo unspecified) | nt | ? | ? | i | nt
CCC1CN2CCc3cc(OC)c(OC)cc3C2CC1CC1NCCc2c1[nH]c1ccc(O)cc21 (stereo unspecified) | nt | 0.082µM | 0.146µM | i | nt
CCCCn1c(O)c(C(CC)=Nc2ccc(C(=O)O)cc2)c(=O)[nH]c1=O | i | i | i | i | i
COC1C(O)C(OC2CC[C@]3(C=O)C4C(OC(C)=O)C[C@@]5(C)C(C6=CC(=O)OC6)CC[C@]5(O)C4CC[C@]3(O)C2)OC(C)C1OC(C)=O (stereo partly specified) | nt | i | i | nt | i

High-throughput results (PubChem)
